# In PubChem BioAssay (EPA / NIEHS):
# “And” between values parts separate entries of the source, which are not always exact repeats. Equal values may be shown once. Records with an inconclusive call do not appear. Some structures have more than one record in an assay (separate samples or runs), and their calls can disagree. The source made the active and inactive calls. How the source made its calls: active means hit-call score of the fitted dose curve at least 0.9, where 1 is the maximum; inconclusive means response in the unintended direction; inactive means score below 0.9.
# Key:
# [1] = biological target: Cellular tumor antigen p53 (Homo sapiens) (UniProt P04637); test: TOX21_p53_BLA_p3_ratio: Tox21 HCT-116 p53 Agonism Beta-lactamase Assay, Ratio, Phase 3 (AID 2283596)
# Chain of Cellular tumor antigen p53 (Homo sapiens) (P04637 whole entry, looked up): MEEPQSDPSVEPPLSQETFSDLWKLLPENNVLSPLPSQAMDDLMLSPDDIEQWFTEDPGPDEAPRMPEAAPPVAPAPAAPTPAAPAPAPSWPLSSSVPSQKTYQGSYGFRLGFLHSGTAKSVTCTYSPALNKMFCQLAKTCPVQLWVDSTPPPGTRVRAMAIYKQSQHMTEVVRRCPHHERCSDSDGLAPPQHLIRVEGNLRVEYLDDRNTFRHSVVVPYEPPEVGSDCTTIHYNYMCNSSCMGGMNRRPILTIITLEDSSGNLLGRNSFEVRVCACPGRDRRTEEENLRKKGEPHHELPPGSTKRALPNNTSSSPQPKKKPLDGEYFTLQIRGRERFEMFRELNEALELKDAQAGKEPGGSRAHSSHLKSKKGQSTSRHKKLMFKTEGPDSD
# Summary of the method: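 HCT116 p53-bla cells (4000/well) given compound in DMSO (217-fold dilution) after 5 h, incubated 16 h at 37C. CCF4-AM substrate 2 h at room temperature; 460/530 nm emission ratio, gain fitted against DMSO.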
# [2] = biological target: Cellular tumor antigen p53 (Homo sapiens) (UniProt P04637); test: TOX21_p53_BLA_p5_ratio: Tox21 HCT-116 p53 Agonism Beta-lactamase Assay, Ratio, Phase 5 (AID 2283599)
# Summary of the method: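 HCT-116 cells carrying a p53-inducible beta-lactamase reporter were seeded at 4000 cells/well and dosed after 5 h with compound in DMSO (217-fold dilution). After 16 h at 37C, CCF4-AM substrate was added for 2 h, and the 460/530 nm emission ratio was scored as gain-of-signal versus DMSO.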
# [3] = TOX21_p53_BLA_p5_viability: Viability Assessment in the Tox21 HCT-116 p53 Agonism Beta-lactamase Assay, Phase 5 (AID 2283600)
# Summary of the method: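 Compounds, pinned from DMSO at 217-fold dilution, were left on the cells for 16 h. The viability endpoint was ATP content measured by CellTiter-Glo luminescence, where falling signal reflects cytotoxicity.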
# [4] = biological target: Cellular tumor antigen p53 (Homo sapiens) (UniProt P04637); test: TOX21_p53_BLA_p4_ratio: Tox21 HCT-116 p53 Agonism Beta-lactamase Assay, Ratio, Phase 4 (AID 2283601)
# Summary of the method: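 HCT116 cells carrying an inducible beta-lactamase reporter were plated at 4000 cells/well, rested 5 h, then exposed to compounds in DMSO (217-fold dilution) for 16 h at 37C. CCF4-AM substrate was loaded 2 h at room temperature; 460/530 nm emission ratio scored gain-of-signal versus DMSO.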
# [5] = Tanguay_ZF_120hpf_MORT_legacy: (Legacy) Oregon State University Tanguay Lab 120 Hour Post-fertilization zebrafish Assay for Mortality (AID 2283633)
# Summary of the method: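 Brightfield scoring of embryo death (binary) at 24 and 120 hpf; static exposure 6–120 hpf, 28C, sealed and foil-covered. Pronase-dechorionated 5D wild-type larvae, single embryo per well. DMSO 0.64% v/v; trimethyltin chloride 5uM positive control.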
# [6] = Tanguay_ZF_120hpf_YSE_legacy: (Legacy) Oregon State University Tanguay Lab 120 Hour Post-fertilization zebrafish Assay for Yolk Sac Edema (AID 2283634)
# Summary of the method: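 Binary brightfield scoring of yolk sac edema at 120 hpf; DMSO baseline, gain-of-signal fitting. Dechorionated 5D larvae, one per well, static exposure 6–120 hpf, 28C, 0.64% DMSO. Dead embryos not scored.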
# [7] = Tanguay_ZF_120hpf_AXIS_legacy: (Legacy) Oregon State University Tanguay Lab 120 Hour Post-fertilization zebrafish Assay for Body Axis Malformation (AID 2283635)
# Summary of the method: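 Embryos: 5D wild-type, pronase-dechorionated 4 hpf; static exposure 6–120 hpf, 28C, sealed, dark, 1 embryo/well, 0.64% DMSO. 120 hpf axis malformation scored present/absent; dead embryos excluded. Analysed as gain of signal vs DMSO.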
# [8] = Tanguay_ZF_120hpf_SNOU_legacy: (Legacy) Oregon State University Tanguay Lab 120 Hour Post-fertilization zebrafish Assay for Snout Malformation (AID 2283637)
# Summary of the method: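 Tropical 5D wild-type zebrafish embryos, dechorionated with pronase at 4 hpf, were exposed singly from 6 hpf to 120 hpf statically at 28C in 0.64% DMSO. Snout malformation was scored present/absent by brightfield microscopy, fitted against DMSO.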
# [9] = Tanguay_ZF_120hpf_JAW_legacy: (Legacy) Oregon State University Tanguay Lab 120 Hour Post-fertilization zebrafish Assay for Jaw Malformation (AID 2283638)
# Summary of the method: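 Binary jaw-malformation calls at 120 hpf by brightfield imaging; DMSO (0.64% v/v) = baseline. Embryos: 5D wild-type, pronase-dechorionated, one per well from 6 hpf, static exposure, 28C, sealed, dark.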
# [10] = Tanguay_ZF_120hpf_OTIC_legacy: (Legacy) Oregon State University Tanguay Lab 120 Hour Post-fertilization zebrafish Assay for Otic Vesicle Malformation (AID 2283639)
# Summary of the method: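 Otic vesicle malformation is read as a yes/no morphology call at 120 hpf. Exposure is static at 28C with 0.64% (vol/vol) DMSO; embryos that die are excluded from non-mortality endpoints.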
# [11] = Tanguay_ZF_120hpf_PE_legacy: (Legacy) Oregon State University Tanguay Lab 120 Hour Post-fertilization zebrafish Assay for Pericardial Edema (AID 2283640)
# Summary of the method: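 Static waterborne exposure, 5D wild-type embryos, 28C, to 120 hpf; final DMSO 0.64% (vol/vol). Binary PE call at 120 hpf by brightfield; fitted upward vs DMSO baseline. 5uM trimethyltin chloride as positive control.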
# [12] = Tanguay_ZF_120hpf_BRAI_legacy: (Legacy) Oregon State University Tanguay Lab 120 Hour Post-fertilization zebrafish Assay for Brain Malformation (AID 2283641)
# Summary of the method: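 Read-out: binary brain morphology call at 120 hpf (brightfield), fitted in gain-of-signal direction vs DMSO. Wild-type Tropical 5D embryos, static exposure, 28C, 0.64% DMSO final; 5uM trimethyltin chloride as positive control.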
# [13] = Tanguay_ZF_120hpf_SOMI_legacy: (Legacy) Oregon State University Tanguay Lab 120 Hour Post-fertilization zebrafish Assay for Somite Malformation (AID 2283647)
# Summary of the method: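 Binary brightfield scoring of somite defects at 120 hpf in 5D wild-type larvae; one dechorionated embryo per well, static exposure from 6 hpf, 28C, sealed and dark. Final DMSO 0.64%; trimethyltin chloride 5uM positive control.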
# [14] = Tanguay_ZF_120hpf_PFIN_legacy: (Legacy) Oregon State University Tanguay Lab 120 Hour Post-fertilization zebrafish Assay for Pectoral Fin Malformation (AID 2283648);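 further: each larva judged yes or no for fin defect by brightfield with dead larvae skipped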
# Summary of the method: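 Tropical 5D wild-type embryos, dechorionated with pronase at 4 hpf, were placed singly in wells at 6 hpf and statically exposed until 120 hpf at 28C, sealed and dark, with 0.64% (vol/vol) final DMSO; pectoral fin malformation scored present/absent.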
# [15] = Tanguay_ZF_120hpf_CFIN_legacy: (Legacy) Oregon State University Tanguay Lab 120 Hour Post-fertilization zebrafish Assay for Caudal Fin Malformation (AID 2283649)
# Summary of the method: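 Dechorionated 5D wild-type zebrafish, static exposure 6–120 hpf, 28C, sealed and dark, 0.64% v/v DMSO final. Binary fin-malformation call at 120 hpf, brightfield; gain of signal vs DMSO baseline.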
# [16] = Tanguay_ZF_120hpf_PIG_legacy: (Legacy) Oregon State University Tanguay Lab 120 Hour Post-fertilization zebrafish Assay for Pigmentation Malformation (AID 2283650)
# Summary of the method: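 Tropical 5D wild-type zebrafish embryos, dechorionated with pronase at 4 hpf, were exposed singly from 6 hpf to 120 hpf statically at 28C in sealed, dark plates with 0.64% DMSO; pigmentation scored present/absent by brightfield microscopy, fitted against DMSO.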
# [17] = Tanguay_ZF_120hpf_CIRC_legacy: (Legacy) Oregon State University Tanguay Lab 120 Hour Post-fertilization zebrafish Assay for Circulatory Malformation (AID 2283651)
# Summary of the method: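 Using wild-type Tropical 5D zebrafish, we exposed dechorionated embryos from 6 to 120 hpf in embryo medium with 0.64% DMSO. Circulatory defects were scored as present or absent; 5uM trimethyltin chloride served as positive control.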
# [18] = Tanguay_ZF_120hpf_SWIM_legacy: (Legacy) Oregon State University Tanguay Lab 120 Hour Post-fertilization zebrafish Assay for Swim Bladder Malformation (AID 2283654);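 further: swim bladder malformation in each larva scored yes or no under brightfield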
# Summary of the method: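 Dechorionated Tropical 5D wild-type embryos, placed singly from 6 hpf, were statically exposed at 28C to 120 hpf with 0.64% DMSO final; swim bladder malformation was scored present/absent by brightfield microscopy, gain of signal relative to DMSO controls.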
# [19] = TOX21_p53_BLA_p4_viability: Viability Assessment in the Tox21 HCT-116 p53 Agonism Beta-lactamase Assay, Phase 4 (AID 2283597);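 further: hits lower the luminescence signal meaning cytotoxicity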
# Summary of the method: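 We seeded HCT116 p53 reporter cells at 4000/well and waited 5 h. We then added compounds in DMSO at a 217-fold dilution and incubated for 16 h. Viability was read as CellTiter-Glo luminescence after 30 min at RT.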
compound,measurement,setting,value
O=C(O)c1cc(O)c2ccccc2c1O,outcome,[1],inactive
same,outcome,[2],inactive
same,outcome,[3],inactive
same,outcome,[4],inactive
CCCCCCCCCCCCC,outcome,[1],inactive
same,outcome,[2],inactive
same,outcome,[3],inactive
same,outcome,[4],inactive
CC(=O)c1ccccc1O,outcome,[1],inactive
same,outcome,[2],inactive
c1ccc2c(c1)[nH]c1ccccc12,outcome,[1],inactive
same,outcome,[2],inactive
same,outcome,[4],inactive
O=C(O)CCCC(=O)O,outcome,[1],inactive
same,outcome,[2],inactive
same,outcome,[4],inactive
CCC(C)(O)CCCC(C)C (stereo not given),outcome,[1],inactive
same,outcome,[2],inactive
same,outcome,[3],inactive
same,outcome,[4],inactive
CC/C=C\CCOC(=O)c1ccccc1O,outcome,[1],inactive
same,outcome,[2],inactive
same,outcome,[4],inactive
CC(C)c1cccc(C(C)C)c1N,outcome,[1],inactive
same,outcome,[2],inactive
CC(C)C(=O)OCCOc1ccccc1,outcome,[1],inactive
same,outcome,[2],inactive
same,outcome,[4],inactive
Cc1ccc([N+](=O)[O-])cc1N,outcome,[1],inactive
same,outcome,[2],inactive
same,outcome,[4],inactive
same,outcome,[5],inactive
same,outcome,[6],inactive
same,outcome,[7],inactive
same,outcome,[8],inactive
same,outcome,[9],inactive
same,outcome,[10],inactive
same,outcome,[11],inactive
same,outcome,[12],inactive
same,outcome,[13],inactive
same,outcome,[14],inactive
same,outcome,[15],inactive
same,outcome,[16],inactive
same,outcome,[17],inactive
same,outcome,[18],inactive
C=CC(=O)OCC(C)OCC(C)OCC(C)OC(=O)C=C (stereo not given),outcome,[1],inactive
same,outcome,[2],inactive
same,outcome,[4],inactive
CC1=CC(C)C(C=O)CC1 (stereo not given),outcome,[1],inactive
same,outcome,[2],inactive
same,outcome,[4],inactive
OCCCc1ccccc1,outcome,[1],inactive
same,outcome,[2],inactive
same,outcome,[4],inactive
Nc1ccc(C(=O)O)cc1,outcome,[1],inactive
same,outcome,[2],inactive
same,outcome,[3],inactive
same,outcome,[4],inactive
same,outcome,[5],inactive
same,outcome,[7],inactive
same,outcome,[8],inactive
same,outcome,[9],inactive
same,outcome,[10],inactive
same,outcome,[11],inactive
same,outcome,[13],inactive
same,outcome,[14],inactive
same,outcome,[15],inactive
same,outcome,[16],inactive
same,outcome,[17],inactive
same,outcome,[18],inactive
CO[Si](CCCS)(OC)OC,outcome,[1],inactive
same,outcome,[2],inactive
same,outcome,[4],inactive
CCCCCCCCCCCC(=O)OCC,outcome,[1],inactive
same,outcome,[2],inactive
same,outcome,[3],inactive
same,outcome,[4],inactive
CCCCOCC(C)O (stereo not given),outcome,[1],inactive
same,outcome,[2],inactive
same,outcome,[3],inactive
COc1ccc(C(=O)c2ccccc2)c(O)c1,outcome,[1],inactive
same,outcome,[2],inactive
same,outcome,[3],inactive
same,outcome,[4],inactive
CC1CC(=O)CC(C)(C)C1 (stereo not given),outcome,[1],inactive
same,outcome,[2],inactive
same,outcome,[4],inactive
CCC1COC(=O)O1 (stereo not given),outcome,[1],inactive
same,outcome,[2],inactive
same,outcome,[3],inactive
same,outcome,[4],inactive
Cc1cc(C)n(CO)n1,outcome,[1],inactive
same,outcome,[2],inactive
same,outcome,[3],inactive
same,outcome,[4],inactive
Cc1ccc(S(=O)(=O)N=C=O)cc1,outcome,[1],inactive
same,outcome,[2],inactive
same,outcome,[4],inactive
CC(=O)CCC=C(C)C,outcome,[1],inactive
same,outcome,[2],inactive
same,outcome,[4],inactive
COC(C=C(C)CCC=C(C)C)OC,outcome,[1],inactive
same,outcome,[2],inactive
same,outcome,[4],inactive
CC(=O)OC(C)c1ccccc1 (stereo not given),outcome,[1],inactive
same,outcome,[2],inactive
same,outcome,[3],inactive
same,outcome,[4],inactive
Cc1ccccc1CCO,outcome,[1],inactive
same,outcome,[2],inactive
same,outcome,[4],inactive
CC1OC(=O)C(C)OC1=O (stereo not given),outcome,[1],inactive
same,outcome,[3],inactive
O=C(OCCc1ccccc1)c1ccccc1,outcome,[19],inactive
same,outcome,[2],inactive
same,outcome,[4],inactive
Nc1ccc(C(=O)OCCCOC(=O)c2ccc(N)cc2)cc1,outcome,[19],inactive
same,outcome,[2],inactive
same,outcome,[3],inactive
CCCC(CC)c1ccccc1 (stereo not given),outcome,[19],inactive
CC1(C)CCC[C@]2(C)[C@H]3CC(=O)O[C@]3(C)CC[C@@H]12,outcome,[19],inactive
same,outcome,[2],inactive
same,outcome,[3],inactive
same,outcome,[4],inactive
CCCCC/C=C\C/C=C\CCCCCCCC(=O)O,outcome,[19],inactive
same,AC50,[2],86.3 µM (active)
same,outcome,[2],inactive
same,AC50,[3],80.5 µM (active)
same,outcome,[3],inactive
same,outcome,[4],inactive
C=CC(C)(CCC=C(C)C)OC(=O)C=Cc1ccccc1 (stereo not given),outcome,[19],inactive
CCCCC1C(=O)N(c2ccccc2)N(c2ccccc2)C1=O,outcome,[19],inactive
same,outcome,[2],inactive
same,outcome,[3],inactive
same,outcome,[4],inactive
c1ccc(Nc2cccc3ccccc23)cc1,AC50,[19],43.6 µM (active) and 82.6 µM (active)
same,AC50,[2],82.2 µM (active)
same,outcome,[2],inactive
same,AC50,[4],74.3 µM (active)
same,outcome,[4],inactive
CCOC(=O)C1=NOC(c2ccccc2)(c2ccccc2)C1,outcome,[19],inactive
same,outcome,[2],inactive
same,outcome,[3],inactive
same,outcome,[4],inactive
CC1=CCC2CC1C2(C)C (stereo not given),outcome,[19],inactive
CC(C)COC(=O)CC(C(=O)OCC(C)C)S(=O)(=O)O (stereo not given),outcome,[19],inactive
same,outcome,[2],inactive
same,outcome,[4],inactive
CC(=O)OCCc1ccccc1,outcome,[19],inactive
same,outcome,[2],inactive
same,outcome,[3],inactive
same,outcome,[4],inactive
CC(C)[N+](C)(CCOC(=O)C1c2ccccc2Oc2ccccc21)C(C)C,outcome,[19],inactive
same,outcome,[2],inactive
same,outcome,[3],inactive
same,outcome,[4],inactive
CC(C)CC(=O)OCc1ccccc1,outcome,[19],inactive
same,outcome,[2],inactive
same,outcome,[3],inactive
same,outcome,[4],inactive
C/C=C/C=C/CCCCCCCO,outcome,[19],inactive
same,outcome,[2],inactive
same,outcome,[3],inactive
N=C1C=CC(=C(c2ccc(N)cc2)c2ccc(N)cc2)C=C1,outcome,[19],inactive
same,AC50,[2],67.3 µM (active)
same,outcome,[4],inactive
CCOC(=O)c1ccccc1C,outcome,[19],inactive
same,outcome,[2],inactive
same,outcome,[3],inactive
same,outcome,[4],inactive
